Growth data for 13 molecules are collected here from PubChem BioAssay (NCI).

About 83,000 compounds went through this panel and 20% of them were active in at least one assay; those are over-represented in the sample as a whole.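 Percent growth is the endpoint: 0 to 100 indicates growth inhibition (40 means 60% inhibition), 0 means no net growth, and negative values indicate cell death.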 A number with no mark means an inactive call. Calls of active or inactive are those of the source. The calls were made as follows: active = growth percent below 10; inactive = the rest.

This test has as its system HL-60(TB) leukemia. Briefly: NCI-60 one-dose screen, 48 h (100 = growth as untreated, 0 = no growth, -100 = all killed). The conditions noted are these: 10 µM unless noted.
With `CCCCOc1ccc(C(C)(C)c2ccc(OCCCC)cc2)cc1`, the growth is 92.5%. For the molecule `CC(Sc1nc2ccccc2c(=O)n1CCc1ccc(S(N)(=O)=O)cc1)C(=O)Nc1ccc(Cl)cc1` (stereo not drawn), the growth was 86.2%. With `CC(CN)[C@@H]1CC[C@]2(CO)CC[C@]3(C)[C@H](CC[C@@H]4[C@@]5(C)CCC(NCCO)C(C)(C)[C@@H]5CC[C@]43C)[C@@H]12` (stereo partly drawn), the growth is 60%. The same measure for `Cc1cccc(Cc2cnc(NC(=O)CCCOc3ccc(Cl)cc3)s2)c1`: -34.2% (active); for `C=CC(=O)Nc1cccc(C)c1Nc1cc(-c2cccnc2Cc2c(C)c(OC)cc(OC)c2C)ncn1`: -23% (active); for `CC(CCc1ccccc1)NC(=O)c1n[nH]c(=O)c2ccccc12` (stereo not drawn): 88.3%. The same measure for `Cc1ccc(/C=C(\C#N)n2nnc3cc(Cl)c(Cl)cc32)cc1`: 1.4% (active); for `C#CCOc1cccc(Nc2c(Cl)c(CCl)nc3ccc(Oc4ccccc4)cc23)c1`: 41.4%; for `O=C(O)C(c1ccccc1)N1C(=O)CSC1=S` (stereo not drawn): 129%. As for `NS(=O)(=O)c1ccc(N=Nc2ccc(-c3nn4cc(-c5ccccc5)nc4s3)cc2)cc1`, the figure is 91.5%; as for `N[C@H]1CCC[C@@H]1NCCCCN1C(=O)c2cccc3cccc(c23)C1=O`, 85.5%; as for `COc1cc2cc(c1Cl)N(C)C(=O)C[C@H](OC(=O)[C@H](C)N(C)C(C)=O)[C@]1(C)O[C@H]1[C@H](C)[C@@H]1C[C@@](O)(NC(=O)O1)[C@H](OC)C=C/C=C(\C)C2`, -25.6% (active). Regarding `Nc1ccc2ccc(N)cc2c1`, the growth is 97.4%.
